Screening results deposited in PubChem by several laboratories.
CD11b adhes enh = CD11b/CD18-fibrinogen binding enhancement. P05107+P11215. K562 CD11b/CD18 adhesion to fibrinogen, ATPlite luminescence. activation, % at 10 µM. hit rate 0.07% among 93,000;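 active = 10 µM primary screen giving 50% or more activity, confirmed by 40% or more on retest at that dose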
PLK1 inh = inhibitors of human PLK1 kinase; recombinant PLK1 kinase, TR-FRET peptide phosphorylation; inhibition, % at 10 µM; hit rate 0.53% among 97,000; AID 619;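 active = inhibition of 50% or more in the single-concentration screen; inactive = inhibition below 50%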;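 also: 0% = DMSO max control and 100% = H-89 dihydrochloride min control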
Target sequence (P53350 whole entry, looked up): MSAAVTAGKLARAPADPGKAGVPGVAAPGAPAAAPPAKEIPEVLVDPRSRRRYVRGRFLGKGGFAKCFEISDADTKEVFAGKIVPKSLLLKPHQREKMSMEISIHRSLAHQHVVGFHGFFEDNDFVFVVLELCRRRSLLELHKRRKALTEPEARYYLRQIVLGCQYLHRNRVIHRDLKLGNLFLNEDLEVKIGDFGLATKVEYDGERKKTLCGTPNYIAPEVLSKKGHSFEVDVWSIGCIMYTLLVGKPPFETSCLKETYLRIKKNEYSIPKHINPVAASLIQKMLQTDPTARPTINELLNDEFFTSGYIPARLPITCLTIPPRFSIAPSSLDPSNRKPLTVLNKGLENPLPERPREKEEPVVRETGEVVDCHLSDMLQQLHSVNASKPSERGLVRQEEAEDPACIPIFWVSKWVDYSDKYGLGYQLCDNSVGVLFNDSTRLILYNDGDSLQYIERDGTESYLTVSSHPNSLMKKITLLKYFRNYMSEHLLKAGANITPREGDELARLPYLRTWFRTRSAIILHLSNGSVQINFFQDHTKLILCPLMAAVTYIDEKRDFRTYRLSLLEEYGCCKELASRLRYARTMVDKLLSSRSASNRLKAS
Plk1 PBD FP = inhibitors of human Plk1 polo box domain binding; hit rate 0.13% among 97,000; Plk1 PBD phosphopeptide binding, fluorescence polarization; inhibition, %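 (tested at about 20 µM)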; P53350; in the data active = inhibition above about 34%, passing the limit was not always enough
Candida biofilm = kills Candida albicans biofilms | inhibition, % at 6 µM | AID 834 | hit rate 0.14% among 85,000 | C. albicans biofilm + clotrimazole, Alamar Blue;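 active = inhibition above 20%; inactive = inhibition below 20%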;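 also: preformed 24 hr biofilms exposed to compound for 48 hr; 0% = biofilm without compound and 100% = blank killed by clotrimazole plus chlorhexidine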
CD11b adhes inh = blocks human CD11b/CD18 adhesion to fibrinogen | K562 CD11b/CD18 adhesion to fibrinogen, ATPlite luminescence; Mn2+ added to activate the integrin | inhibition, % at 10 µM | hit rate 0.54% among 93,000 | P05107+P11215;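 active = primary inhibition of 50% or more at 10 µM, then 40% or more on retest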
* hit, by the source's call; / = no result shown. Only some compounds are listed: those with a hit (about 1.1% of all), similar ones and a draw of the others.

SMILES | CD11b adhes enh | PLK1 inh | Plk1 PBD FP | Candida biofilm | CD11b adhes inh
CCN=c1scc(-c2ccc3c(c2)NC(=O)CO3)n1N=C1CCCC1 | -8.1 | -7.0 | -10.5 | 0.8 | 97.5*
C=CCNC(=O)C1CC(=O)N(c2ccc(C)cc2)C1 (stereo not given) | -5.4 | 59.2* | -18.5 | 4.1 | 9.4
CN(CCCC(=O)Nc1ccncc1)S(=O)(=O)c1ccc(Cl)cc1 | -5.9 | -0.1 | 9.4 | 3.3 | 50.3*
O=c1[nH]ncc2c3ccccc3n(Cc3ccc(F)cc3)c12 | -4.0 | 52.5* | 1.3 | / | -7.6
c1csc(CCNc2ncnc3sc4c(c23)CCC4)c1 | -5.8 | -1.4 | 0.5 | 0.1 | 85.5*
CCN(CC)c1nc2ccccc2nc1-n1nc(C)cc1C | 0.1 | -11.7 | 1.5 | -4.3 | 6.2
Cc1cccc(C(=O)c2cnc3ccccc3c2-c2ccccc2)c1 | -2.3 | -8.6 | 11.7 | / | 58.6*
CNC(=O)COC(=O)c1ccc(-c2nc3ccccc3s2)s1 | 10.6 | -10.4 | -2.1 | / | 64.1*
CCN(CC)c1ccc(Nc2nc(N3CCOCC3)c3ccccc3n2)cc1 | -2.5 | -7.2 | -5.8 | 3.6 | 65.2*
Cc1nn(C)cc1/C=N\NC(=O)c1ccc2c(c1)c(C)c(C)n2Cc1ccccc1 | -3.9 | -10.7 | -27.4 | / | 2.8
Brc1cc(Br)c2nc(-c3cccs3)ccc2c1 | 6.9 | -13.8 | 24.6 | 3.8 | 9.9
CN(CC(=O)Nc1ccncc1)S(=O)(=O)c1ccc(Br)cc1 | -3.0 | -5.1 | -15.5 | 3.7 | -4.5
CC1CCCCN1CCNC(=O)c1cnn2ccccc12 (stereo not given) | -1.4 | 69.0* | -4.0 | 2.7 | -5.0
Fc1ccc(Cn2ccc(-c3cnc(-c4ccccc4)s3)n2)cc1 | -4.3 | -0.6 | -13.8 | -0.4 | 55.7*
CN(C)/C=C(/C#N)C(=O)c1cccc(Oc2ccc(C(C)(C)C)cc2)c1 | -7.5 | -5.6 | -21.6 | 3.6 | 82.4*
Cc1nc2c(Br)cc(Br)cc2cc1O | -6.1 | -7.4 | -8.0 | -7.0 | 90.3*
N#C/C(=N\Nc1cccc(Cl)c1)C(=O)c1ccccc1 | -10.9 | -12.4 | -13.6 | / | 98.5*
O=C1C(=O)N(CCN2CCCCC2)c2ccccc21 | / | 53.5* | -45.0 | 2.3 | /
Cc1cccc(C(=O)NNC2=C(C(=O)C(F)(F)F)CCC2)c1O | -7.3 | -5.0 | -15.4 | 12.2 | 96.4*
C=CCn1c2ccccc2c2nnc(SCCCn3c(=O)[nH]c4ccccc43)nc21 | -1.7 | -7.7 | -8.6 | / | 34.2
Cc1ccccc1Oc1cccc(C(=O)/C(C#N)=C/N(C)C)c1 | -0.7 | -8.9 | -17.5 | 2.9 | -5.2
Cc1ccc(/C=C/C(=O)c2ccc(C)cc2)cc1 | / | -3.6 | -9.9 | 0.3 | /
O=C(Oc1cc2oc(=O)c3c(c2cc1Cl)CCCC3)c1cccs1 | -1.1 | / | / | / | 53.0*
Cc1ccc(Cn2ccc(-c3cnc(-c4ccccc4)s3)n2)cc1 | -0.2 | -4.6 | -7.7 | 1.3 | -29.4
Cc1ccc(NC(=O)c2ccc(OC(F)(F)F)cc2)cc1S(=O)(=O)N(C)C | -0.9 | / | / | / | 4.8
SMILES | CD11b adhes enh | PLK1 inh | Plk1 PBD FP | Candida biofilm | CD11b adhes inh
Cc1ccc(NC(=O)N(C2=NCC(C)S2)c2ccccc2)cc1 (stereo not given) | / | -14.2 | -10.2 | 6.1 | /
O=C(CCCOc1ccc(Cl)cc1Cl)Nc1ccncc1 | -6.6 | 53.7* | -5.0 | 3.0 | 47.6
Cn1nc(C(F)(F)F)c(C(=O)Nc2ccc(F)cc2F)c1Sc1ccc(Cl)cc1 | / | -6.2 | 1.7 | / | /
CC(Oc1ccc(Cl)cc1Cl)C(=O)Nc1ccc(S(=O)(=O)Nc2cnc3ccccc3n2)cc1 (stereo not given) | 5.9 | -11.7 | -6.5 | / | 78.0*
CC1=CC(C)(C)N(S(=O)(=O)c2ccc(C)cc2)c2ccccc21 | -4.7 | -2.4 | -7.9 | -0.9 | 51.9*
CC(Oc1ccc(Cl)cc1Cl)C(=O)Nc1ccncc1 (stereo not given) | -3.8 | 6.7 | 7.9 | 2.6 | 57.1*
COc1ccc(OC)c(CCNC(=O)Cn2sc3nc(C)cc(C)c3c2=O)c1 | -7.4 | -8.8 | -19.9 | 0.3 | 51.7*
CCCn1cc(SCC(=O)NCc2ccco2)c2ccccc21 | -2.8 | -17.1 | 3.6 | -5.2 | -0.2
O=C(CSc1cn(CCNC(=O)c2ccccc2)c2ccccc12)NCc1ccco1 | 0.4 | 67.3* | -4.3 | 21.6* | 4.8
Cc1cccc(N(C(=O)Nc2ccccc2)C2=NCC(C)S2)c1 (stereo not given) | 1.5 | 67.0* | -11.2 | -4.0 | 10.4
CCC(C)NS(=O)(=O)c1ccc(-c2csnn2)s1 (stereo not given) | -2.3 | -11.0 | 4.6 | 6.7 | 5.8
Cc1ccc(N2CC(C(=O)NCCC(C)C)CC2=O)cc1 (stereo not given) | / | -4.4 | -10.7 | 1.8 | /
O=C1c2ccccc2C(=O)N1CCN1CCCCC1 | -1.7 | -12.0 | 10.5 | 5.4 | 7.9
O=C(O)CCN1C(=O)/C(=C/c2ccc(-c3nc4ccccc4s3)o2)SC1=S | 85.9 | -17.0 | -43.3 | / | 64.1*
CCOC(=O)N1CCC(N2C(=O)c3cc(C(=O)NC4CCCCC4)ccc3C2O)CC1 (stereo not given) | 0.2 | 60.8* | 1.6 | 7.5 | -8.1
CN1CCN(c2nc(-c3ccncc3)nc3ccccc23)CC1 | -4.2 | 53.1* | 17.3 | 4.1 | -9.4
COc1ccc(-c2nc(CS(=O)(=O)CC(=O)NCCc3cc(OC)ccc3OC)c(C)o2)cc1 | / | -2.4 | 5.9 | -3.8 | /
CC(C)c1nc2n[nH]c(N)c2c2c1CCC2 | -1.2 | 4.8 | 5.0 | 4.7 | -7.9
COCC(C)n1c(-c2ccc3c(c2)NC(=O)CO3)csc1=Nc1ccc(OC(F)F)cc1 (stereo not given) | -9.8 | -5.1 | -10.3 | 3.4 | 96.2*
N#C/C(=N\Nc1ccccc1Cl)C(=O)c1ccccc1 | -11.1 | -7.5 | -9.8 | / | 104.1*
COc1cccc(C(=O)NCC(=O)OCC(=O)Nc2cc(OC)c([N+](=O)[O-])cc2C)c1 | 2.5 | / | / | / | -14.8
CCN(CC)C(=O)C(=O)N/N=C/c1ccc(C(=O)OC)cc1 | -1.5 | / | / | / | -1.0
N#Cc1c(-c2ccco2)cc(-c2cccnc2)nc1N | 3.3 | 54.9* | 35.7 | 1.3 | -3.3
CCCCN=c1scc(-c2ccc3c(c2)NC(=O)CO3)n1N=C1CCCC1 | -4.4 | -15.0 | -16.5 | / | 34.8
O=C1COc2ccc(-c3csc(=Nc4ccc(OC(F)F)cc4)n3CC3CCCO3)cc2N1 (stereo not given) | / | -3.6 | -14.2 | 5.2 | /
SMILES | CD11b adhes enh | PLK1 inh | Plk1 PBD FP | Candida biofilm | CD11b adhes inh
COc1cccc(C(=O)NCC(c2cccnc2)N2CCN(c3ccccc3OC)CC2)c1 (stereo not given) | / | 1.2 | 19.4 | / | /
C/C(=N\OC(=O)c1ccc(OC(C)C)cc1)c1ccc(C)c(C)c1 | -5.8 | -15.6 | 12.3 | / | 65.6*
CCOC(=O)c1ccc2c(c1)nc(COc1ccc(OC)cc1)n2CC | -6.5 | -8.2 | 14.6 | 3.8 | 5.5
CCCC(=O)Nc1nc2c(OC)ccc(OC)c2s1 | 1.5 | 62.7* | 0.3 | -2.6 | -8.4
CCOC(=O)c1cnn(-c2cc(Oc3ccccc3)ncn2)c1N | 0.4 | -4.6 | 40.9 | / | 51.7*
Cc1cc(Cl)c(S(=O)(=O)N2CCN(c3ccccc3)CC2)cc1OCC(N)=O | / | -10.2 | -9.9 | 4.0 | /
O=C1C2C3C=CC(C2C(=O)N1C1CCCCC1)C1C2C(=O)N(C4CCCCC4)C(=O)C2C31 (stereo not given) | 4.8 | / | / | / | 5.2
